# The list is not random: actives were taken first. Their share in the collection is about 1.1%.
# CCHF vOTU inh: CCHFV vOTU protease inhibition; Pep-AMC fluorescence; inhibition, % at 11.5 µM; 370,000 compounds, 0.55% hits; in the data active = inhibition above about 30%; also: 0% = vehicle wells with enzyme and 100% = no enzyme wells
# RecA intein inh: blocks M. tuberculosis RecA intein splicing. P9WHJ3. cell-free RecA intein splicing, fluorescence. inhibition, % (no concentration beside the values). 290,000 compounds, 0.75% hits; in the data active = inhibition above about 30%; inconclusive = no clear call, values can overlap the other calls;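 also: 0% = vehicle wells and 100% = reference inhibitor control wells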
# Target sequence (P9WHJ3 whole entry, looked up): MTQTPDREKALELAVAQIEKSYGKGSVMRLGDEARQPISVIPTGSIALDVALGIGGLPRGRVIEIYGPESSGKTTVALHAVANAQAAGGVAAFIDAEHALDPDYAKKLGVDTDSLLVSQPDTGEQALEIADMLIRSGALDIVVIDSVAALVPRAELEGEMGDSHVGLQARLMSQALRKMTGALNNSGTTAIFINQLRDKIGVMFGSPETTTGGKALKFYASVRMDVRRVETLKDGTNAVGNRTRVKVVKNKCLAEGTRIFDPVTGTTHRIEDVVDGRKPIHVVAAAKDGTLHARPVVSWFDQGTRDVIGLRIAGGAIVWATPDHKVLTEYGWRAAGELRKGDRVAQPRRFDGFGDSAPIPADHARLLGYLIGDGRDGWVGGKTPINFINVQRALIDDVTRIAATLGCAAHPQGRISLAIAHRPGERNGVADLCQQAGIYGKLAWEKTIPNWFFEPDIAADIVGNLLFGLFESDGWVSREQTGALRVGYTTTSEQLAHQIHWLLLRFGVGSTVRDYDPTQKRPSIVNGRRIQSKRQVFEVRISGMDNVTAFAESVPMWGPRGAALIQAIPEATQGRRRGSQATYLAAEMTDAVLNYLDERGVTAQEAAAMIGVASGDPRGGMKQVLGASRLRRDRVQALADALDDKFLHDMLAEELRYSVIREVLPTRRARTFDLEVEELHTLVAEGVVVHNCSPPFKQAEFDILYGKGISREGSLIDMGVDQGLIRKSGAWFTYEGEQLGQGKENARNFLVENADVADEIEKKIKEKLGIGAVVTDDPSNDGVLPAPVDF
# Mtb BioA inh: BioA (M. tuberculosis) enzyme inhibition | purified M. tuberculosis BioA enzyme, plate reader | inhibition, % at 9.99 µM | 360,000 compounds, 0.096% hits; in the data active = inhibition above about 40%; inconclusive = no clear call, values can overlap the other calls
# BJeLR lethal: BJeLR cell viability loss | BJeLR (HRASV12) viability, CellTiter-Glo ATP luminescence, 48 h | inhibition, % (test concentration not listed) | 300,000 compounds, 0.17% hits | AID 1554; in the data active = inhibition above about 50%; inconclusive = no clear call, values can overlap the other calls
# Mtb betalactam: beta-lactam sensitization of Mtb H37Rv; AID 434955; 330,000 compounds, 0.27% hits; M. tuberculosis H37Rv growth with meropenem, percent inhibition; inhibition, % at 25 µM; call rule not given here;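 also: growth measured after seven days incubation then overnight dye step; 0% = bacteria only wells and 100% = bacteria with antibiotic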
# Y pestis TopoI: inhibitors of Yersinia pestis topoisomerase I; Y. pestis Topo-I cleavage product accumulation, plate reader; activity, % at 10 µM; 360,000 compounds, 0.064% hits; in the data active = activity above about 50%, passing the limit was not always enough; inconclusive = no clear call, values can overlap the other calls
# Numbers without * were called inactive; ? = inconclusive; . = no result given.
SMILES,CCHF vOTU inh,RecA intein inh,Mtb BioA inh,BJeLR lethal,Mtb betalactam,Y pestis TopoI
Cc1noc(C)c1NC(=O)Nc1ccc2c(c1)C(=O)N([C@H](C)CO)C[C@H](C)[C@@H](CN(C)C(=O)Nc1cccc3ccccc13)OCCCC[C@H](C)O2,.,.,0,.,.,.
C[C@H](CO)N1C[C@H](C)[C@@H](CN(C)Cc2ccc(C(F)(F)F)cc2)Oc2c(NC(=O)C3CCOCC3)cccc2C1=O,.,.,1,.,.,.
Cc1ccc(S(=O)(=O)/N=C(\N)Nc2nc(C)c3cc(C)ccc3n2)cc1,3,-1,-1,-4,-2,58*
O=C(O)C[C@H](O)C[C@H](O)/C=C/c1c(C2CC2)nc2ccccc2c1-c1ccc(F)cc1,.,3,.,53*,.,.
Cc1ccc2cccc(NS(=O)(=O)c3ccccc3)c2n1,5,7,.,69*,20,.
CCC(=O)N1[C@H](CN(C)C(C)=O)[C@H](c2ccc(-c3cccc(F)c3)cc2)[C@@H]1CO,.,.,1,.,.,.
COc1ccc(C)cc1NS(=O)(=O)c1ccc(-c2cnc(C3CC3)o2)cc1,16,1,1,58*,4,26
CC(C)(C)C(=O)Nc1ccc(C(=O)NCc2cccnc2)cc1,-8,2,0,3,9,1
O=C(CC1CC1)N[C@@H]1CC[C@H](CCNS(=O)(=O)c2ccc(Cl)cc2)O[C@@H]1CO,.,.,-2,.,.,.
O=C(C[C@@H]1C[C@@H]2c3cc(NC(=O)c4cccnc4)ccc3O[C@@H]2[C@H](CO)O1)NCc1ccccn1,.,.,33,.,.,.
O=C(C[C@@H]1CC[C@@H](NC(=O)c2ccc(F)cc2)[C@@H](CO)O1)NCc1ccncn1,.,.,1,.,.,.
CCC1=Nc2cc(C(=O)NCCN3CCOCC3)ccc2Sc2ccc(C)cc21,-4,3,-1,10,-3,8
CN1c2ccc(-c3ccccc3F)cc2[C@H]2[C@H](CCN2C(=O)c2ccccn2)[C@@H]1CO,.,.,0,.,.,.
O=C(CCCN1C(=O)/C(=C\c2ccccc2)SC1=S)Nc1ccc(O)cc1,16,32*,0,0,13,16
Cc1ccc(-c2[nH]nc3c2C(c2ccoc2)C(C#N)=C(N)O3)cc1C (stereo unspecified),.,92*,-1,-4,7,-1
CCCNC(=O)N1C[C@H](O)COC[C@@H]2O[C@H](CC(=O)N3CCOCC3)CC[C@H]21,.,.,1,.,.,.
COCc1cc(C)nc(SCc2ccc(Br)cc2)c1C#N,4,18,-1,-8,2,50*
CNC(=O)C[C@@H]1CC[C@H]2[C@@H](COC[C@@H](O)CN2Cc2ccc(C(F)(F)F)cc2)O1,.,.,1,.,.,.
CCS(=O)(=O)c1ccc2oc(Nc3ccc(OC)cc3)nc2c1,6,0,0,-6,-17,-14
CCn1nc(-c2ccccc2)nc2c(=O)n(C)c(=O)nc1-2,.,95*,.,0,98,8
C=CCN1C(=O)NC(c2ccc(OC)cc2)(C(F)(F)F)S/C1=C(\C#N)c1nnc(N2CCOCC2)n1-c1ccccc1 (stereo unspecified),9,43*,.,-1,3,44
CCC(=O)N[C@H]1C=C[C@H](CC(=O)NCc2ccc(OC)cc2)O[C@H]1CO,.,.,2,.,.,.
CCS(=O)(=O)Nc1ccc2c(c1)C(=O)N(C)[C@H]1CC[C@@H](CC(=O)N3CCOCC3)O[C@@H]1CO2,.,.,0,.,.,.
COc1ccc(S(=O)(=O)N2CCOCC2)cc1NC(=O)CCNC(=O)c1ccc(Br)cc1,-8,0,0,108*,-11,11
COc1cc2ccccc2cc1C(=O)OCC(=O)N(CC(C)C)c1c(N)n(Cc2ccccc2)c(=O)[nH]c1=O,-8,1,-3,-4,1,71*
SMILES,CCHF vOTU inh,RecA intein inh,Mtb BioA inh,BJeLR lethal,Mtb betalactam,Y pestis TopoI
O=C(CCl)c1ccc2c(c1)CCN2C(=O)C1CC1,.,60*,.,-3,100,.
O=C1/C(=C/c2ccccc2)N=C(N2CCOCC2)N1c1cccc(Cl)c1,-8,1,12,9,5,14
CCC1=Nc2cc(C(=O)NCc3ccco3)ccc2Sc2ccc(C)cc21,14,12,0,62*,0,34
Cc1cccc(OCC(=O)Oc2ccc(Cl)cc2)c1,-12,34*,.,3,-6,6
CC1(C)N=C(SCC(=O)Nc2ccc(Cl)cc2Cl)C(c2ccccc2)=N1,3,32*,0,8,0,1
CCCNC(=O)C[C@H]1CC[C@@H]2[C@H](COc3ccc(NC(=O)Cc4cccs4)cc3C(=O)N2C)O1,.,.,-1,.,.,.
C[C@H]1CN([C@@H](C)CO)C(=O)c2cc(Br)cnc2O[C@H]1CN(C)C(=O)Nc1ccc(F)cc1,.,.,1,.,.,.
Cc1cccc(N2CC(C(=O)OCC(=O)c3ccc(OC(=O)c4cccs4)cc3)CC2=O)c1C (stereo unspecified),2,36*,-1,-1,1,35
O=C(Oc1ccc(-n2cnnn2)cc1)c1ccco1,5,38*,2,-3,-4,2
O=C(c1ccco1)c1coc2c1cc(O)c1ccccc12,18,45*,-1,6,0,-4
O=C(Nc1ccc2c(c1)[C@H]1C[C@H](CC(=O)N3CCc4ccccc4C3)O[C@H](CO)[C@H]1O2)c1cccnc1,.,.,36,.,.,.
O=C(CCl)Nc1cn(-c2ccccc2)nc1-c1ccc(F)cc1,14,46*,.,-5,100,2
COc1ccc(NC(=O)N(C)C[C@@H]2OCCCC[C@@H](C)Oc3ccc(NS(C)(=O)=O)cc3C(=O)N([C@H](C)CO)C[C@H]2C)cc1,.,.,-1,.,.,.
O=C(Nc1ccc2nc(-c3ccco3)c(-c3ccco3)nc2c1)N1CCN(c2ccccn2)CC1,30*,-61,-2,5,3,-7
COC(=O)[C@@]1(Cc2ccc(F)cc2)[C@H]2c3cc(C(=O)N(C)C)n(CCF)c3C[C@H]2CN1C(=O)c1ccccc1,1,.,.,.,.,.
COc1cccc(/C=C2\SC(=S)N(CCCC(=O)Nc3cc(C)on3)C2=O)c1,3,-2,-2,100*,-1,3
CCC(C)Nc1nc(Cl)nc(N(C#N)CN2C(=O)c3ccccc3S2(=O)=O)n1 (stereo unspecified),3,37*,.,1,2,1
CCN(CC)c1ncnc2scc(C3COc4ccccc4O3)c12 (stereo unspecified),12,19,2,-13,-15,53*
CCc1ccc([C@@H]2C[C@H]3[C@@H](CN2S(=O)(=O)c2ccc(C)cc2)C(=O)C[C@@H](c2ccccc2)N3S(=O)(=O)c2ccc(C)cc2)cc1,5,.,-1,.,.,6
Cc1cccc(N2CC(C(=O)OCC(=O)Nc3sccc3C(N)=O)CC2=O)c1C (stereo unspecified),2,.,1,.,-6,0
COc1ccccc1NC(=O)CSc1nc2c(sc3ccccc32)c(=O)n1CCN(C)C,-27,35*,.,-1,-7,11
CCOC(=O)c1ccccc1NC(=O)/C=C/C(=O)O,-6,2,0,4,4,-4
Cc1sc2cc3c(c(C(=O)c4ccccc4)[n+]2c1C)-c1cccc2cccc-3c12,-11,5,.,68*,100,.
Cc1ccc(C=C2C(Cl)=C(Cl)C(Cl)=C2Cl)cc1,.,31*,.,39,99,.

# Source: PubChem (several laboratories)
